# Assay outcomes: PubChem, National Center for Advancing Translational Sciences (NCATS)
# Compounds with a hit are over-represented: about 5.3% of the library has one in this group of screens.
# Six1-Eya2 blk – Six1/Eya2 interaction inhibition | activity change, % (test concentration not listed) | 360,000 tested, 0.56% active | AlphaScreen GST-Six1/His-Eya2 binding, biochemical; stronger effect = lower value; in the data active = activity change below about -65%; inconclusive = mostly about -30% to -63%
#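 AlphaScreen with GST-Six1 and His-Eya2 (5X mix: 250 nM and 500 nM), glutathione donor and nickel acceptor beads; buffer 50 mM Tris pH 8.0, 300 mM NaCl, 1 mM TCEP; 1 h at 37 C in the dark.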
# CtBP-E1A inh – CtBP/E1A binding inhibition. 340,000 tested, 0.49% active. AlphaScreen GST-E1A/His-CtBP binding, 1536-well; stronger effect = lower value. activity change, % (no concentration beside the values); in the data active = activity change below about -65%; inconclusive = mostly about -30% to -63%
#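 Steps: dispense buffer (Tris pH 8.0, NaCl 300 mM, TCEP 1 mM, BSA, Tween 20); add 5X protein mix (GST-E1A, His-CtBP, 125 nM each); pin 23 nL compound; 2 h at 37 °C, dark; add 5X beads (50 ug/mL); 1 h; read.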
# BAZ2B block – BAZ2B (human) inhibition | Q9UIF8 | AlphaScreen BAZ2B-H3K14Ac peptide displacement | Potency, µM (doses to about 114 µM), most hits filed as inhibitors | 360,000 tested, 4.4% active; also: nearly all actives have a fitted effect of over 60% in size
#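 BAZ2B 50 nM plus b-H3(5-23)K14Ac 50 nM, PBS pH 7.4/0.01% Tween-20, 30 min RT; compound added (max 110 uM), 30 min RT; streptavidin donor/Ni-chelate acceptor beads 10 ug/mL final, 20 min dark; AlphaScreen read.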
# TDP1 inh – inhibitors of human tyrosyl-DNA phosphodiesterase TDP1. Q9NUW8. recombinant TDP1, AlphaScreen DNA substrate cleavage. Potency, µM (doses to about 130 µM), most hits filed as inhibitors. 350,000 tested, 0.28% active; also: nearly all actives have a fitted effect of over 40% in size
#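 Here, a 5' biotin and 3' phosphotyrosine-FITC DNA oligonucleotide reports Tdp1 activity: intact substrate bridges AlphaScreen beads, while cleavage leaves a 3' phosphate and drops signal. All incubations at room temperature.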
# HP1b chromo inh – HP1-beta chromodomain-methylated histone interaction inhibition; Potency, µM (top dose mostly 114 µM), hits mostly inhibitors; 390,000 tested, 0.56% active; AlphaScreen HP1-beta / biotin-H3K9me3 peptide binding; AID 540317; P83916; also: nearly all actives have a fitted effect of over 70% in size
# Target sequence (P83916 whole entry, looked up): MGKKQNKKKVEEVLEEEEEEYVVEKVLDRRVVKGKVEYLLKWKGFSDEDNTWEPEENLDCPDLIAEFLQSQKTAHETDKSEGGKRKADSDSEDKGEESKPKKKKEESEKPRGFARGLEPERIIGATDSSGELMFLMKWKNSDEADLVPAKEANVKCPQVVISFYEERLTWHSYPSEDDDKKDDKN
#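 Compound inhibition of the preformed complex between 50 nM HP1-beta and 50 nM biotinylated H3K9me3 peptide was read by AlphaScreen. Buffer was PBS pH 7.4 with 0.01% Tween-20. Incubations ran 30 min at room temperature, with 10 ug/mL donor/acceptor beads.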
# JMJD2A Tudor inh – JMJD2A Tudor domain (human) inhibition | AlphaScreen JMJD2A-Tudor / H3K4me3 peptide binding | Potency, µM (titrated, usually from 114 µM), actives largely listed as inhibitors | 390,000 tested, 4.4% active; also: nearly all actives have a fitted effect of over 50% in size
# Hits are given with their value; 0 = inactive; ? = inconclusive; - = not tested or not shown; [ ] = dose if it differs, or a comment. Unless noted, calls follow the shape of the dose curve; as a rule, active = well fitted inhibition curve with a large enough effect; inconclusive = small, poorly fitted or top-dose-only effect; inactive = no such curve, though single readings can be large or run the other way.
SMILES,Six1-Eya2 blk,CtBP-E1A inh,BAZ2B block,TDP1 inh,HP1b chromo inh,JMJD2A Tudor inh
O=C(NCc1ccco1)c1cc2c(s1)CSC2,?,0,50.1µM,-,50.1µM,31.6µM
Cc1scc(-c2n[nH]c(=S)n2Cc2ccccc2)c1C,0,0,0,0,0,0
COCCCNC1=C(Cl)C(=O)c2ccccc2C1=O,?,0,35.5µM,0,?,?
CCC1CCc2c(sc(NC(=O)C3c4ccccc4Oc4ccccc43)c2C#N)C1 (stereo not drawn),-,-,0,0,0,0
N#Cc1ccccc1S(=O)(=O)N1CCN(Cc2cccs2)CC1,0,0,-,-,-,-
Cn1cc(-c2cc3n(n2)CCC(=O)N3CCCC(=O)NCc2ccc(F)cc2)c2ccccc21,-,-,0,0,0,0
S=c1[nH]nc(Nc2cccc3ccccc23)s1,0,0,?,0,40µM,18µM
COc1cc(C2CC(=O)Nc3c2c(=O)[nH]c2ncnn32)ccc1O (stereo not drawn),-,-,0,0,0,0
COc1ccccc1/C=C/C=N/n1c(-c2ccc(F)cc2)n[nH]c1=S,0,0,0,0,0,0
COc1ccc(CNC(=O)C2CCN(c3nc4ccccc4[nH]3)CC2)c(OC)c1,-,-,0,0,0,0
COc1ccc(CCN(C)Cc2ccc(OC)c(OCc3ccccc3)c2)cc1OC,0,0,?,0,0,3.16µM
CC1(O)C(=O)C=C2C=C(c3ccsc3)OC=C2C1=O (stereo not drawn),-,-,-,0,-,-
COCCCNc1nc2nonc2nc1N1CCN(C2CCCC2)CC1,0,0,0,0,0,0
O=C(O)/C=C/c1ccc([N+](=O)[O-])o1,0,0,56.2µM,31.6µM,50.1µM,35.5µM
CCN1/C(=C/c2ccc3cc(C)ccc3[n+]2CC)Sc2ccccc21,?,-,44.7µM,0,?,0
CCN1CCN(CC2CC3C=CC2C3)CC1 (stereo not drawn),0,0,50.1µM,0,?,1.26µM
Cc1ccnc2nc(C(=O)Nc3nnc(CC(C)C)s3)nn12,0,0,0,0,0,44.7µM
CCN(CC)CCNC(=O)C(=O)Nc1c2c(nn1-c1ccc(F)cc1)CSC2,-,-,0,0,0,0
O=C(Nc1nnc(-c2ccc(Br)cc2)o1)C1=COCCO1,0,0,?,0,0,0
Cc1ccc(-n2c(C)cc(/C=N/NC(=O)CC3(C)OCCO3)c2C)c(C)c1,0,0,?,0,0,0
C/C(=N\NC(=O)c1cccc2ccccc12)c1ccccn1,-90.8,-91.9,15.8µM,0,0,56.2µM
Cc1cc(OCCN2CC(C)OC(C)C2)ccc1[N+](=O)[O-] (stereo not drawn),0,0,?,0,?,2.8µM
Cc1ccc(C(=O)NCC(=O)OCc2cc(=O)n3ccsc3n2)cc1,-,-,0,0,0,0
COc1cccc(CNC(=O)CN2c3cccc4cccc(c34)S2(=O)=O)c1,0,0,50.1µM,-,0,?
c1ccc(Nc2c(-c3ccco3)nc3ccccn23)cc1,0,0,50.1µM,0,0,0
SMILES,Six1-Eya2 blk,CtBP-E1A inh,BAZ2B block,TDP1 inh,HP1b chromo inh,JMJD2A Tudor inh
CC(=S)/C=C1\Sc2ccccc2N1C,0,0,50.1µM,0,?,?
Cc1cccc(-n2c(CNC(=O)c3cccc([N+](=O)[O-])c3C)n[nH]c2=S)c1,0,0,-,0,0,16µM
CCOc1ccc(C(=O)OCc2cc(=O)n3nc(C(C)C)sc3n2)cc1,-,-,0,0,0,0
S=c1nccc(-c2ccc(Cl)cc2)[nH]1,0,0,0,0,0,0
COc1cc(Nc2ncc3c(n2)CCN(Cc2cc(Br)cs2)C3)cc(OC)c1,-,-,0,0,0,?
CCCCC/C=C\C[C@@H]1O[C@H]1C(O)/C=C\C/C=C\CCCC(=O)O (stereo partly drawn),-,-,-,0,-,-
COc1ccc(CC(=O)NCc2n[nH]c(=S)n2-c2ccccc2)cc1,0,-,0,0,0,?
Cc1ccc(C(=O)c2cc3c(cc2N)OCCO3)cc1,?,0,35µM,0,0,50µM
CCC(C)OC(=O)C1=C(C)NC2=C(C(=O)C(C(=O)OC)C(C)C2)C1c1ccc(N(C)C)cc1 (stereo not drawn),?,?,?,0,?,18µM
O=c1[nH]c(=O)n(-c2ccccc2)c2c1C(C(F)(F)F)(C(F)(F)F)N=C(C1CCCCC1)N2,0,0,0,0,0,89.1µM
COc1ccccc1NC(=O)C1=C(C)Nc2nnnn2C1c1cc(Br)c(O)c(OC)c1 (stereo not drawn),-,-,0,0,0,0
Cc1ccc(N2CCN(C(=O)c3c(C)oc4ncnc(N5CCCCC5)c34)CC2)c(C)c1,-,-,?,0,0,0
COc1ccc(Br)cc1/C=N/N1CCN(Cc2ccccc2Cl)CC1,0,0,?,-,0,40µM
O=C(NNC(=O)C12CC3CC(CC(C3)C1)C2)c1ccccn1,-65.7,0,0,0,0,0
Cc1ccc(NC(=O)CSc2nnc(-c3nnn(-c4ccc(F)cc4)c3C)o2)cc1Br,-,-,0,0,0,0
CCCN(CCO)Cc1ccc(Br)cc1,0,0,?,0,?,20µM
COc1ccc(NC(=O)C(OC(=O)CNC(=O)c2ccccc2)c2ccccc2)cc1F (stereo not drawn),-,-,-,0,-,0
Cc1ccccc1CNC(=O)Cc1ccc(NC(=O)N2CCCCc3ccccc32)cc1,-,-,0,0,?,0
CC1(C)CC(=O)C(/C=N/c2ccccn2)=C(O)C1,0,0,0,0,0,0
CN1C(=O)c2c(sc3c2CCCC3)NC1c1ccccc1O (stereo not drawn),-,-,0,0,-,-
CC(=O)O[C@H]1C2=C(C(=O)[C@H]3O[C@@H]31)[C@@H]1[C@@H]3[C@@H](C)OC=C4[C@H](O)[C@H]5O[C@@H]5C(=O)[C@]43C2O[C@H]1C,-,-,-,0[21 µM],-,-
Nc1c(/C=C2/C=CC(=O)C(O)=C2)c(=O)nc2sc(CC(=O)N3CCCC3)nn12,?,-,20µM,?,?,25.1µM
COc1cccc(CNC(=O)C2CCC(CNS(=O)(=O)c3ccc(Br)s3)CC2)c1 (stereo not drawn),-,-,0,0,0,0
CCOC(=O)C1CCN(Cc2ccc3ccccc3c2)CC1,0,0,?,-,?,56.2µM
CC(C)(C)c1nnc(NS(=O)(=O)c2cc(Cl)ccc2Cl)s1,0,0,?,0,0,0
CCC(=O)OC1(C)C(=O)C=C2C=C(c3ccsc3)OC=C2C1=O (stereo not drawn),0,0,50.1µM,0,?,28.2µM
N#C/C(=C\c1ccc(N2CCCCC2)o1)C(N)=O,0,0,28µM,0,0,0
Cc1cc2c(s1)c1cnn(Cc3cccc(Br)c3)c(=O)c1n2C,-,-,-,-,-,0
C=Cc1ccc(CSc2nc(-c3ccc(Cl)cc3)nc3c2Cc2c(CO)cnc(C)c2O3)cc1,-,-,0,0,0,0
CCOc1ccccc1C(=O)Nc1cc2c(cc1N1CCCC1)n(CC)c(=O)n2CC,?,-,18µM,0,0,50µM
